Source: PubChem BioAssay (Tox21)
Results filed as inconclusive are left out. Active and inactive are the calls of the source. Unless noted, the call rests on the fitted dose curve.

Legend:
[1] = qHTS assay to identify small molecule agonists of the vitamin D receptor (VDR) signaling pathway - cell viability counter screen (AID 743224; active means well fitted cell-killing curve with a large enough effect in the repeat runs; further: series mostly up to about 63 µM; on the % scale 0 is the no-effect control and ±100 the full control effect; nearly all actives have a fitted effect of over 50% in size)
How it was run: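 Counter screen run in the same wells as the VDR-bla reporter assay: CellTiter-Glo luminescence, 30 min at room temperature, after 16 h compound treatment at 37C of cells pre-plated for 4 h.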

[2] = qHTS assay to identify small molecule antagonists of the vitamin D receptor (VDR) signaling pathway - cell viability counter screen (AID 743225; active means well fitted cell-killing curve with a large enough effect in the repeat runs; further: on the % scale 0 is the no-effect control and ±100 the full control effect; nearly all actives have a fitted effect of over 50% in size)
How it was run: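 Read-out: CellTiter-Glo luminescence measured 30 min after reagent addition at room temperature. Cells were VDR-bla HEK 293T exposed 16 h at 37C, 5% CO2, to compound with 3 nM final calcitriol agonist.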

[3] = qHTS assay to identify small molecule agonists of the NFkB signaling pathway (AID 1159509; active means well fitted curve in the direction sought with a large enough effect in the signal ratio in the repeat runs, not every such curve was filed as active; the % refers to the signal ratio; further: series mostly up to about 61 µM; on the % scale 0 is the no-effect control and ±100 the full control effect)
How it was run: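 Agonist activity was read as beta-lactamase-driven FRET change (460 and 530 nm emission, 405 nm excitation) following 1.5 hr substrate loading at room temperature. Beforehand, ME-180 NFkB-bla reporter cells were treated with compounds for 5 hr at 37 C.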

[4] = qHTS assay to identify small molecule agonists of the NFkB signaling pathway - cell viability counter screen (AID 1159515); further: series mostly up to about 61 µM; on the % scale 0 is the no-effect control and ±100 the full control effect; nearly all actives have a fitted effect of over 55% in size
How it was run: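 Read by CellTiter-Glo luminescence (30 min, room temperature) in the wells also used for the beta-lactamase FRET read. ME-180 NFkB-bla cells at 2,000 per well were plated overnight, then exposed to compound for 5 hr at 37 C.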

[5] = qHTS assay to identify small molecule agonists of the endoplasmic reticulum stress response signaling pathway (AID 1159516; active means well fitted activation curve with a large enough effect in the signal ratio in the repeat runs, not every such curve was filed as active; the % refers to the signal ratio; further: on the % scale 0 is the no-effect control and ±100 the full control effect)
How it was run: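 Ratiometric FRET readout (405 nm excitation; 460 and 530 nm emission) of a beta-lactamase gene driven by the ER stress response element, after 2 hr substrate loading. HeLa ESRE-bla cells were seeded overnight and treated with compounds for only 5 hr at 37 C.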

[6] = qHTS assay to identify small molecule agonists of the endoplasmic reticulum stress response signaling pathway - cell viability counter screen (AID 1159517); further: series mostly up to about 61 µM; on the % scale 0 is the no-effect control and ±100 the full control effect; nearly all actives have a fitted effect of over 50% in size
How it was run: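 ESRE-bla HeLa cells (1,500/well) were plated overnight at 37 C and exposed to compounds for 5 hr. After the 2 hr beta-lactamase substrate read, CellTiter-Glo went into the same wells, and luminescence was read after 30 min at room temperature.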

[7] = qHTS assay to identify small molecule antagonists of the retinoid-related orphan receptor gamma (ROR-gamma) signaling pathway - cell viability counter screen (AID 1159520; active means well fitted cell-killing curve with a large enough effect in the repeat runs; further: on the % scale 0 is the no-effect control and ±100 the full control effect; nearly all actives have a fitted effect of over 50% in size)
How it was run: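 Cytotoxicity was read from cellular ATP (CellTiter-Glo luminescence) after 16 hr at 37 C with 1 uM doxycycline induction. The inducer was added 2 hr after compound transfer to Tet-on ROR gamma CHO cells.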

[8] = qHTS assay to identify small molecule agonists of the AP-1 signaling pathway - cell viability counter screen (AID 1159525); further: nearly all actives have a fitted effect of over 55% in size
How it was run: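 Intracellular ATP by Cell Titer Glo luminescence (30 min, RT) in the same ME-180 AP-1-bla wells after the 5 h compound exposure at 37 °C. Normalised to tetra n-octyl ammonium bromide and DMSO controls.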

[9] = qHTS assay to identify small molecule agonists of the AP-1 signaling pathway (AID 1159526); further: on the % scale 0 is the no-effect control and ±100 the full control effect

O=C1CCCc2ccccc21
inactive: Potency [1] | Potency [2] | outcome [3] | outcome [4] | outcome [5] | outcome [6] | Potency [7] | outcome [8] | Potency [9]

Cc1cc(S(=O)(=O)O)c(N)cc1Cl
inactive: Potency [1] | outcome [3] | outcome [4] | outcome [5] | outcome [6] | Potency [7] | outcome [8] | Potency [9]

O=C(Cl)c1cccc([N+](=O)[O-])c1
inactive: Potency [1] | outcome [3] | outcome [4] | outcome [5] | outcome [6] | Potency [7] | outcome [8] | Potency [9]

CCCCN1C[C@H](O)[C@@H](O)[C@H](O)[C@H]1CO
inactive: Potency [1] | outcome [3] | outcome [4] | outcome [5] | outcome [6] | Potency [7] | outcome [8] | Potency [9]

CCOc1ccc(OCC)c(Cl)c1
inactive: Potency [1] | Potency [2] | outcome [3] | outcome [4] | outcome [5] | outcome [6] | Potency [7] | outcome [8] | Potency [9]

CC(C)(CO)[C@@H](O)C(=O)NCCC(=O)O
inactive: Potency [1] | outcome [3] | outcome [4] | outcome [5] | outcome [6] | Potency [7] | outcome [8] | Potency [9]

CCN(CC)CCNC(=O)COc1ccc(Cl)cc1
inactive: Potency [1] | outcome [3] | outcome [4] | outcome [5] | outcome [6] | Potency [7] | outcome [8] | Potency [9]

C[C@@H]1CN(c2c(F)c(F)c3c(=O)c(C(=O)O)cn(C4CC4)c3c2F)C[C@H](C)N1
inactive: Potency [1] | Potency [2] | outcome [3] | outcome [4] | outcome [5] | outcome [6] | activity, negative = cytotoxicity [7] 3.95% [at 19 µM] | viability change, negative = cytotoxic [8] 7.6% [at 15.8 µM] | activation [9] -3.66% [at 15.8 µM]

C=O
inactive: Potency [1] | Potency [2] | outcome [3] | outcome [4] | outcome [5] | outcome [6] | Potency [7] | outcome [8] | Potency [9]

N#Cc1ccc(C(c2ccc(C#N)cc2)n2cncn2)cc1
inactive: Potency [1] | Potency [2] | outcome [3] | outcome [4] | outcome [5] | outcome [6] | Potency [7] | outcome [8] | Potency [9]

CCCC(CCC)(C(=O)OCC)C(=O)OCC
inactive: Potency [1] | Potency [2] | outcome [3] | outcome [4] | outcome [5] | outcome [6] | Potency [7] | outcome [8] | Potency [9]

CCCCCCC
inactive: Potency [1] | Potency [2] | outcome [3] | outcome [4] | outcome [5] | outcome [6] | Potency [7] | outcome [8] | Potency [9]
